In PubChem BioAssay one finds composite z-score and composite Z-score data, which are given here for 14 compounds.

Active and inactive are the calls of the source.

The target of one assay is Albumin (Bos taurus) (UniProt P02769). The experiment in a line: compounds binding labelled BSA control protein – biochemical, small-molecule microarray, Alexa647 label, 635/667 nm fluorescence, artefact control for SMM control protein annotation, profiling panel (AID 1118).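 Also: score merges 667 nm emission intensity and signal-to-noise per printed compound spot.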 Conditions: BSA-A647 binding, fluorescence 635 nm, higher = more signal.
Assay [1] is described as follows: probe aXIP binding to arrayed compounds – biochemical, NeuroSMM set, 635/667 nm fluorescence, primary screen (AID 1119).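 Also: probe is the protein aXip251-270 applied at 1 µg/mL to compound-printed slides; binding of probe to printed compounds measured as 667 nm fluorescence plus signal to noise.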 Conditions: small-molecule microarray, higher = more signal, called active from +8 up or from −8 down.
Assay [2] can be described thus: probe aNOTCH3 binding on compound microarray – biochemical, small-molecule microarray, 635/667 nm fluorescence, primary screen (AID 1120).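 Also: probe is a biotin-tagged antibody raised against NOTCH3 rather than NOTCH3 protein; score merges spot fluorescence near 667 nm with spot signal to noise.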 The note with it: higher = more signal.
The nature of assay [3]: probe aNOTCH2 binding on compound microarray – biochemical, small-molecule microarray, 635/667 nm fluorescence, primary screen (AID 1121).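 Also: score merges feature fluorescence read at 667 nm with its signal to noise.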 Conditions: higher = more signal.
Assay [4] has as its target Carbonic anhydrase 2 (Homo sapiens) (UniProt P00918). The experiment in a line: compounds binding carbonic anhydrase 2 – biochemical, small-molecule microarray, Alexa647-labelled CAII, profiling panel (AID 1122). The note with it: CAII-A647 binding fluorescence, higher = more signal.
The nature of assay [5]: COS7 lysate on small-molecule microarray, probe aHis, 635 nm (AID 1123).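 Also: z-score combines 667nm fluorescence intensity with signal-to-noise per printed compound spot.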 The note with it: COS7 cell lysate, fluorescence, higher = more signal.
Assay [6] can be described thus: probe aLAP1 signal on lysate-treated microarray – cell lysate, small-molecule microarray, COS7 lysate, primary screen (AID 1124).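 Also: lysate comes from COS7 cells expressing LAP1 and is applied at 0.3 µg/mL; score merges spot fluorescence near 667 nm with signal-to-noise over triplicate slides.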 Conditions: probe aLAP1, fluorescence, higher = more signal.
Another assay concerns Sam68 (KHDRBS1). Nature of the assay: compounds binding KHDRBS1 protein – biochemical, small-molecule microarray, 635 nm fluorescence, primary screen (AID 1125).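 Also: score merges 667 nm channel intensity with signal to noise over triplicate slides.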 The note with it: higher = more signal.
Assay [7] has as its system Chordin-like protein 2 (CHRDL2). Nature of the assay: compounds binding chordin-like 2 – biochemical, small-molecule microarray, 635 nm fluorescence, primary screen (AID 1126).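 Also: printed compound slides probed with Chrdl2 protein at 4 µg/mL for 1 h at 4 C; score merges 667 nm emission intensity with signal to noise over three replicate slides.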 The note with it: fluorescence 635 nm, higher = more signal.
The target in assay [8] is Concanavalin-A (Canavalia ensiformis) (UniProt P02866). Nature of the assay: compounds binding concanavalin A lectin – biochemical, small-molecule microarray, Alexa647 label, 635 nm, artefact control for SMM control protein annotation, primary screen (AID 1127).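 Also: z combines 667 nm emission intensity with signal-to-noise across three replicate slides.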 Conditions: ConA-A647 binding fluorescence, higher = more signal.
Chain of Concanavalin-A (Canavalia ensiformis) (P02866 whole entry, looked up): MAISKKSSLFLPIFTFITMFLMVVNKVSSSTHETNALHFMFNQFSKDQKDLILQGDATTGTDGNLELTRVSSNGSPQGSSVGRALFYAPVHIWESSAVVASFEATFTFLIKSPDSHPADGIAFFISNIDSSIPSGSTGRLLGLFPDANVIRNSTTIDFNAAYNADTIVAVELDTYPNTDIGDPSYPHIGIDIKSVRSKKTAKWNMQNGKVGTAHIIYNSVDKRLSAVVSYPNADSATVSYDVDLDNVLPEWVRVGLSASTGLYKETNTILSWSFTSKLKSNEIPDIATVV

Chain of Albumin (Bos taurus) (P02769 whole entry, looked up): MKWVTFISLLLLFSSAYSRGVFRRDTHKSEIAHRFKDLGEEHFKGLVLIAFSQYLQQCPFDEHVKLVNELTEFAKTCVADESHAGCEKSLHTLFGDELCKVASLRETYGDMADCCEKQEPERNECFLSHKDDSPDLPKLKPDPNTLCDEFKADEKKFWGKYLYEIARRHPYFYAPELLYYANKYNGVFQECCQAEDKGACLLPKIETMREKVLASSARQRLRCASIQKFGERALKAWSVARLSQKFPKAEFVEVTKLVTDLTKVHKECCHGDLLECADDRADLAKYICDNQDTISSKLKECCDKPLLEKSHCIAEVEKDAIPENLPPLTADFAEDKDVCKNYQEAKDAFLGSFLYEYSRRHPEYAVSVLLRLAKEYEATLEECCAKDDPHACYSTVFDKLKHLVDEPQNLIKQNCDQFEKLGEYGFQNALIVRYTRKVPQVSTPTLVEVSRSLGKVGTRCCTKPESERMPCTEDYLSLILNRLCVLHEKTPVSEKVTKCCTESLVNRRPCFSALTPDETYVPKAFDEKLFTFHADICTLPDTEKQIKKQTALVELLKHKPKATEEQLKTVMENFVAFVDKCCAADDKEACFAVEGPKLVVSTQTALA

As to `CO[C@H]1O[C@H](CO)[C@@H](OC(=O)Nc2ccc3c(c2)OCO3)[C@H](OC(=O)Nc2ccc3c(c2)OCO3)[C@@H]1OC(=O)Nc1ccc2c(c1)OCO2`, the composite z-score is 0.792 with Albumin (Bos taurus); 0.0789 in assay [2]; -0.0349 in assay [3]; 0.572 in [4]; 2.51 in [5]; 0.943 in assay [6]. The composite z-score in the assay with Sam68 (KHDRBS1) worked out at 1.31; in [7], 0.12; in [8], 0.954. Moreover, the composite Z-score in [1] was 0.871 (inactive).
As to `COCCCNC(=O)[C@@]1(Sc2ccc(C)cc2)CC(=O)N(C2Cc3ccccc3C2)[C@@H]1c1ccc(CO)cc1`, the composite z-score with Albumin (Bos taurus) is 0.0753; in assay [2], -0.157; in assay [3] it was -0.181; in assay [4], 0.748; in assay [5], 0.537; in assay [6], 0.352. The results for the composite z-score (with Sam68 (KHDRBS1); in assay [7]; in [8]) were 0.209, -1.86 and 0.163, respectively. Besides, in assay [1], the composite Z-score is 1.23 (inactive).
For the compound `[N-]=[N+]=NCc1ccccc1[C@@H]1OC(c2ccc(OCCCO)cc2)=N[C@]1(CCS(=O)(=O)c1ccccc1)C(=O)O`, the composite z-score is 0.951 in the assay with Albumin (Bos taurus); 0.0311 in [2]; -0.0145 in assay [3]; 0.786 in assay [4]; 1.6 in assay [5]; 0.0649 in [6]. The composite z-score was 0.585 in the assay on Sam68 (KHDRBS1), -1.92 in assay [7] and 0.448 in assay [8]. For the same compound, the composite Z-score in [1] is 0.0313 (inactive).
As for `C=CCNC(=O)[C@H]1[C@@H]2C(=O)O[C@@H](c3ccccc3)[C@@H](c3ccccc3)N2[C@@H](c2ccccc2OCCO)[C@]12C(=O)N(C(=O)OCCOC)c1ccc(C#CC3(O)CCCCCC3)cc12`, the composite z-score with Albumin (Bos taurus) came to 0.604; in assay [2] it was 0.0225; in [3], 0.0018; in [4], 0.309; in [5], 1.79; in assay [6] it was 1.05. In addition, the composite z-score in the assay on Sam68 (KHDRBS1) worked out at 1.29; in assay [7], 0.174; in assay [8], 0.815. The composite Z-score in assay [1] is 0.359 (inactive).
Consider `[N-]=[N+]=Nc1ccccc1[C@@H]1OC(c2ccc(OCCCO)cc2)=N[C@]1(Cc1ccccc1)C(=O)N1CCCCC1`, for which the composite z-score with Albumin (Bos taurus) is 0.712; in assay [2], 0.22; in assay [3], -0.108; in [4], 0.415; in [5], 1.94; in [6], 1.36. For the same compound, the results for the composite z-score (in the assay on Sam68 (KHDRBS1); in [7]; in [8]) were 1.29, -0.365 and 0.948, respectively. In addition, in assay [1], the composite Z-score is 0.254 (inactive).
Take `CCCC[C@@H]1C[C@H]1[C@@H](NC(=O)c1cccs1)c1ccccc1C(F)(F)F`: the composite z-score was 0.485 in the assay with Albumin (Bos taurus); 0.265 in assay [2]; 0.0117 in [3]; 0.431 in assay [4]; 2.62 in assay [5]; 0.588 in assay [6]. The figures for the composite z-score (in the assay with Sam68 (KHDRBS1); in [7]; in [8]) were 1.27, -0.319 and 1.08, respectively. The composite Z-score in [1] was -0.147 (inactive).
For `C=CCC(OC(C)=O)[C@@H]1[C@@H](N(Cc2ccc(-c3cccc(C(F)(F)F)c3)o2)C(=O)Cc2ccc(OC)cc2)c2cc(OCCCO)ccc2N1C(=O)c1ccc(-c2ccccc2)cc1` (stereo not given in full), the composite z-score in the assay with Albumin (Bos taurus) was 0.0925; in assay [2], 0.0711; in [3], 0.0178; in assay [4], 0.251; in assay [5], 0.206; in [6] it was -0.155. Moreover, the composite z-score in the assay on Sam68 (KHDRBS1) was 0.272; in [7], 0.121; in assay [8] it was -0.94. Further, in assay [1], the composite Z-score was -0.4 (inactive).
Consider `COc1ccc(CCNC(=O)[C@@]2(Sc3ccc(C)cc3)CC(=O)N(Cc3ccccc3C(F)(F)F)[C@@H]2c2ccc(CO)cc2I)cc1`, for which the composite z-score was 0.589 in the assay with Albumin (Bos taurus); -0.357 in [2]; 0.102 in assay [3]; 0.759 in [4]; 2.09 in assay [5]; -0.0867 in assay [6]. Besides, the values for the composite z-score (in the assay with Sam68 (KHDRBS1); in assay [7]; in assay [8]) were -0.3, -0.865 and -0.71, respectively. In assay [1], the composite Z-score is -0.0511 (inactive).
In the case of `COCCOC(=O)N1C(=O)[C@@]2(c3cc(C#CC4=CCCCC4)ccc31)[C@H](c1ccccc1OCCO)N1[C@H](c3ccccc3)[C@H](c3ccccc3)OC(=O)[C@H]1[C@@H]2C(=O)NC[C@H](O)c1ccccc1`, the composite z-score in the assay with Albumin (Bos taurus) was -0.185; in assay [2] it was 0.463; in assay [3], -0.118; in assay [4], 0.409; in assay [5], 1.53; in assay [6], 0.661. Besides, the values for the composite z-score (in the assay on Sam68 (KHDRBS1); in assay [7]; in assay [8]) were 1.3, 0.715 and 1.14, respectively. For the same compound, in [1], the composite Z-score is 0.511 (inactive).
With `CCCCCCCCCC(O)C1C=CC2C(=O)N(c3ccccc3)C(=O)C2N1Nc1cc(OC)c(OC)c(OC)c1` (stereo not given), the composite z-score was 0.168 in the assay with Albumin (Bos taurus); -0.0751 in assay [2]; -0.14 in assay [3]; 0.528 in assay [4]; 2.25 in [5]; -0.354 in [6]. Moreover, the values for the composite z-score (in the assay with Sam68 (KHDRBS1); in assay [7]; in [8]) were 0.683, -0.919 and 0.932, respectively. Besides, the composite Z-score in assay [1] is 0.182 (inactive).
On to `CCCCCC1=C2CNC(C)(C(=O)OC)C=C2C(C)C1=O` (stereo not given), for which the composite z-score is 0.673 with Albumin (Bos taurus); -0.0716 in assay [2]; 0.0414 in [3]; 0.839 in assay [4]; 1.18 in [5]; 0.947 in [6]. The values for the composite z-score (in the assay on Sam68 (KHDRBS1); in assay [7]; in assay [8]) were -0.868, -0.409 and -1.51, respectively. Moreover, in [1], the composite Z-score is 0.239 (inactive).
`COC(=O)C1=CC(CCCO)=CC(c2ccc(CN3CCCC3)cc2)N(Cc2cccc(OC(F)(F)F)c2)C=C1C(=O)OC` (stereo not given): the composite z-score is 0.996 with Albumin (Bos taurus); 0.133 in [2]; -0.0502 in assay [3]; 0.387 in [4]; 2.21 in [5]; 0.612 in [6]. Moreover, the results for the composite z-score (in the assay with Sam68 (KHDRBS1); in assay [7]; in assay [8]) were 1.3, -0.551 and 1.11, respectively. Also, in [1], the composite Z-score is 0.29 (inactive).
With `O=C1OCCC=C[C@H]2OC34C=CCN(Cn5nnc6ccccc65)C(=O)[C@H]3N(CCCO)C(=O)[C@@H]4C12` (stereo not given in full), the composite z-score with Albumin (Bos taurus) was -0.841; in assay [2] it was -0.353; in assay [3] it was -0.13; in assay [4] it was 0.0109; in assay [5], -1.05; in assay [6] it was 1.45. Further, the composite z-score in the assay with Sam68 (KHDRBS1) is -0.674; in assay [7], -0.433; in assay [8], -1.2. Also, in assay [1], the composite Z-score is -0.0287 (inactive).
Take `COCC(=C=CC[C@H](O)c1ccc(CO)o1)CCO`: the composite z-score with Albumin (Bos taurus) was 0.0697; in assay [2] it was 0.0066; in assay [3], -0.14; in [4] it was 0.748; in assay [5] it was 1.27; in assay [6], -0.0497. Besides, the composite z-score in the assay with Sam68 (KHDRBS1) turned out to be 0.601; in assay [7], 0.0549; in [8], 0.494. Moreover, in [1], the composite Z-score is 0.701 (inactive).
